How the values were obtained:
[1] = target: T1, Aspartate--tRNA(Asp/Asn) ligase (Mycobacterium tuberculosis (strain ATCC 25618 / H37Rv)) (UniProt P9WFW3); test: Assay for Asp RNA synthetase-1 from Mycobacterium tuberculosis; format: functional; parameters: scale not given: direction of the effect not stated beside the values; conditions: 30 µM; also: in the data most compounds retested in dose-response had high values
T1 sequence (whole entry): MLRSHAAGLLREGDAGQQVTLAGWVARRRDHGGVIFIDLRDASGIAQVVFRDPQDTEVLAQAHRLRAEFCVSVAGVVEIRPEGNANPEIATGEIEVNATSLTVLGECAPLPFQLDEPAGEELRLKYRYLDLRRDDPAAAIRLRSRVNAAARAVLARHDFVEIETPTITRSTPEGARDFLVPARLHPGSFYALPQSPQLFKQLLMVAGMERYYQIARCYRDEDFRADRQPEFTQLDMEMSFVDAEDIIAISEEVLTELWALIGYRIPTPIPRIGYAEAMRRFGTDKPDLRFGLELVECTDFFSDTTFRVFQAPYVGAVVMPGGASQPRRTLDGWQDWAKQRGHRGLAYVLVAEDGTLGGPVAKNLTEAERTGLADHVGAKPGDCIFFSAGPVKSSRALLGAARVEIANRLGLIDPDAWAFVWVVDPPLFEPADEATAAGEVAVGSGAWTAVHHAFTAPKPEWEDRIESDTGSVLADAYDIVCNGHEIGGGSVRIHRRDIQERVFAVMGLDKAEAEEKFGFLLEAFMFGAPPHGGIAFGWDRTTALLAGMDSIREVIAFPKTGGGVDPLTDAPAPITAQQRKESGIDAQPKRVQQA

[2] = target: Shiga toxin 2 (Escherichia coli O157:H7) (UniProt P09385+P09386); test: E. coli 0.157:H7 Shiga Toxin SOP - stx2 screening assay; format: functional; parameters: scale not given: direction of the effect not stated beside the values; conditions: 30 µM

Compound | Percent Effect [1] [%] | Percent Effect [2] [%]
O=C(CN1CCCCC1Cn1cncn1)NCc1ccccn1 (configuration not stated) | 4.05 | 4.47
CCc1nnc2n1CCN(C(=O)c1cnc3ccccc3n1)C2 | -4.57 | 0.361
COCc1nc(C(=O)N2CCCC2c2ccccc2C)cs1 (configuration not stated) | -0.975 | -12.9
Cc1ccoc1-c1nnc(CN2CCn3c(nnc3C3CC3)C2)o1 | -2.98 | -36.6
CCn1cnnc1CNC(=O)N1CCCN(C(C)=O)CC1 | -0.98 | 25.6
Cc1ccccc1N1CC2(CCN(S(=O)(=O)C3CC3)C2)CC1=O (configuration not stated) | -1.07 | -4
Cn1cnc2c1C(COCC1CC1)CN(Cc1ccc3c(c1)OCO3)C2 (configuration not stated) | 0.999 | -23.1
CC(=O)N1CCn2c(C(=O)N(C)C)cnc2C1 | -2.78 | -21.6
C[S+]([O-])c1nncn1CC(=O)c1cccc(Cl)c1 (configuration not stated) | -0.917 | -33.8
Cc1cc(C(=O)NCc2ccnc(N3CCN(C)CC3)c2)c(C)s1 | -3.03 | -30.4
Cn1cc(CN2CC3(CCN(C(=O)c4ccoc4)C3)C2)cn1 | -2.07 | -8.68
Cc1nccc(N2CCC(=O)N(Cc3ccc(F)cc3)C(C(C)C)C2)n1 (configuration not stated) | -2.67 | -4.25
COCc1noc(-c2ccc(N3CCCCC3CO)nc2)n1 (configuration not stated) | -2.46 | -5
Cn1cc(CCNC(=O)NCc2nnc3n2CCC3)cn1 | -2 | 5.89
CC(=O)N1CCOC2(CCN(C(=O)c3cnoc3C)CC2)C1 | -1.11 | 4.56
Cc1nc2c(c(N3CC=CC3)n1)CCN(Cc1ccoc1)CC2 | -8.35 | -69.4
CC(C)c1nnc2ccc(N3CCC(C(N)=O)CC3)nn12 | -3.92 | -20.5
CCOc1ccc(CC(CNC(=O)c2ccoc2)C(N)=O)cc1 (configuration not stated) | -3.95 | -12.5
COc1ccc2c(c1)CCN(CCC(=O)O)CC2 | 3.94 | -33.8
Cc1nnc(NCc2cccnc2N(C)C)c(C#N)c1C | 0.728 | 0.124
O=C1COC2(CCN(Cc3ccoc3)CC2)CN1c1ccsc1 | 4.25 | -18.4
Cc1ccc(N2CC3(COCCN(Cc4cccnc4)C3)OCC2=O)s1 (configuration not stated) | 10.1 | -4.57
O=C1COC2(CCN(Cc3ccccn3)CC2)CN1CC1CC1 | 4.21 | -7.99
COCCN1CCC2(CCCN(C(=O)c3cnoc3C)C2)C1=O (configuration not stated) | 0.137 | -23
COc1c(CNCCNC(=O)Cc2ccc(F)cc2)c(C)nn1C | 1.84 | 30.8
O=C(Cc1cccnc1)N1CCC(OCc2ccccc2)CC1 | -3.5 | 7.67

Compound | Percent Effect [1] [%] | Percent Effect [2] [%]
Cn1ccnc1CN1CCN(c2ccc(C#N)cn2)CC1 | 1.72 | -34.8
CC(N(C)Cc1nc2c(cnn2C)c(=O)[nH]1)C(C)(C)C (configuration not stated) | 5.45 | 28.9
O=C(CN1CCC(C(=O)c2cc(F)ccc2F)CC1)NC1CCCC1 | -0.27 | -63.4
Cc1ccsc1C(=O)NCCCn1nc2ccccn2c1=O | 1.69 | 16.8
CN1[C@H](CN2CCCC2)C[C@@H]2CN(C(=O)Cc3cccs3)CC[C@@H]21 | 3.89 | -16
O=C(c1ccc2c(c1)OCO2)N1CCC[C@]2(C[C@H](OCC3CC3)CO2)C1 | 1.07 | 5.01
CCOC(CC)C(=O)NCc1ccnc(Oc2ccc(F)cc2)c1 (configuration not stated) | 0.301 | 5.28
Cc1cnc(C(=O)N2C[C@@H]3CN(CC4CCCC4)CCO[C@@H]3C2)cn1 | -4.04 | -21.5
CC(NC(=O)CCOc1ccccc1Cl)c1nnc2n1CCC2 (configuration not stated) | -1 | 22.6
COc1ncccc1CNC(=O)c1cccc(C)n1 | -1.63 | -24.7
CCc1nccn1C1CCCN(C(=O)c2ccc(C(=O)NC)nc2)C1 (configuration not stated) | 2.25 | 2.77
CCN1CCN(c2nc(C(C)C)nc3c(C)nn(CC)c23)CC1 | -2.11 | -52.4
CC(C)c1cc(C(=O)NCCN2CCCS2(=O)=O)n[nH]1 | -5.19 | -14.6
COc1cc2ncn(CC(=O)NCCCN(C)C)c(=O)c2cc1OC | -2.9 | -29.9
COc1cc(NC(=O)Cn2ccc3sc(C)cc3c2=O)cc(OC)c1 | -2.26 | 0.557
COc1cccc(OC)c1C(=O)N1CCN(c2ccccc2F)CC1 | 1.49 | 35.2
CC(NC(=O)NCCCN(C)C)c1ccc2c(c1)CCC(=O)N2 (configuration not stated) | -3.92 | 7.67
COc1ncccc1CN1CCn2c(Cn3cncn3)cnc2C1 | -2.81 | -13.9
CC(OCC(F)(F)F)C(=O)N1CCCCC1 (configuration not stated) | 1.09 | -2.39
CCC1=N[C@@]2(CC[C@@H]3CN(C(=O)NCC(C)C)C[C@@H]32)C(=O)N1CC(C)C | 4.11 | -9.55
O=C(NCCc1cccc(F)c1)NCC(O)c1cccc(F)c1 (configuration not stated) | -1.7 | 32.2
CC(C)NC(=O)N1CC[C@@H]2CN(Cc3ccccc3)S(=O)(=O)[C@@H]2CC1 | -3.29 | -5.27
O=C(c1ccc(-n2cccn2)nc1)N1CCCN(c2cccnn2)CC1 | -4.61 | 3.17
Cc1nnc(C(C)NCC2(c3ccc(Cl)cc3)CCCC2)o1 (configuration not stated) | 4.47 | 3.13
COc1c(C2CCCN2CC(=O)Nc2nc(C)cs2)c(C)nn1C (configuration not stated) | -3 | -14.6
